# In PubChem BioAssay (NCI):
# About 79,000 compounds went through this panel and 15% of them were active in at least one assay; those are over-represented in the sample as a whole. Unmarked numbers belong to inactive results. Activity calls are given as the source filed them. Cut-off read from the data, not from the text of the source: active = growth inhibition above about 70%; inactive = the rest.
# Columns and labels:
# [1] = NCI Yeast Anticancer Drug Screen. Data for the rad52 strain (AID 147);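 note: 0% = growth of vehicle-treated control cultures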; conditions: S. cerevisiae rad52 mutant growth inhibition, hits give high values
# Method in brief: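 Yeast strain carrying a DNA damage repair alteration was exposed to test compounds. Growth inhibition was measured relative to vehicle-treated controls.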
# [2] = NCI Yeast Anticancer Drug Screen. Data for the wt1 strain (AID 149);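 note: 0% = growth of vehicle-treated wt1 cultures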; conditions: S. cerevisiae wt1 strain (SPY 50644) growth inhibition, hits give high values
# Method in brief: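 Compounds are added to wt1 yeast cultures. Growth is then measured. Inhibition is expressed relative to vehicle-treated controls.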
# [3] = NCI Yeast Anticancer Drug Screen. Data for the rad50EPP+ strain (AID 151);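 note: 0% = growth of vehicle-treated control cultures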; conditions: S. cerevisiae rad50 mutant strain, hits give high values
# Method in brief: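 Yeast strain carrying rad50 alteration (rad50EPP+) exposed to compounds; growth inhibition measured relative to vehicle-treated controls.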
# [4] = NCI Yeast Anticancer Drug Screen. Data for the mgt1 strain (AID 153); conditions: S. cerevisiae mgt1 mutant growth inhibition, hits give high values
# Method in brief: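 Yeast mgt1 strain (DNA repair/cell-cycle alteration panel) exposed to compounds; growth inhibition measured relative to vehicle-treated controls.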
# [5] = NCI Yeast Anticancer Drug Screen. Data for the rad50 strain (AID 155);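 note: 0% = growth of vehicle-only cultures of the same strain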; conditions: S. cerevisiae rad50 strain growth inhibition, hits give high values
# Method in brief: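 Inhibition values express reduced yeast growth in compound-treated cultures relative to vehicle-treated controls.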
# [6] = NCI Yeast Anticancer Drug Screen. Data for the mec2-1 strain (AID 157); conditions: S. cerevisiae mec2-1 strain, hits give high values
# Method in brief: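 mec2-1 yeast strain, carrying an alteration in DNA damage repair or cell cycle control, was exposed to compounds; growth inhibition was measured relative to vehicle-treated controls.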
# [7] = NCI Yeast Anticancer Drug Screen. Data for the rad14 strain (AID 159);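 note: 0% = growth of vehicle-treated control cultures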; conditions: S. cerevisiae rad14 strain growth inhibition, hits give high values
# Method in brief: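 A mutant yeast strain defective in DNA damage repair is treated with compound; inhibition of its growth is scored against untreated, vehicle-exposed cultures.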
# [8] = NCI Yeast Anticancer Drug Screen. Data for the sgs1 mgt1 strain (AID 161);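 note: 0% = growth of cultures given vehicle only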; conditions: S. cerevisiae sgs1 mgt1 strain, hits give high values
# Method in brief: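 Percent growth inhibition was derived by comparing compound-exposed mutant yeast with vehicle-exposed cultures. The strain carries alterations in DNA damage repair.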
# [9] = NCI Yeast Anticancer Drug Screen. Data for the CLN2oe strain (AID 163);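 note: 0% = growth of vehicle-only control cultures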; conditions: S. cerevisiae CLN2oe strain, hits give high values
# Method in brief: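 Yeast cells carrying a defined cell-cycle control alteration were exposed to test compounds. Growth inhibition was scored against vehicle-treated control cultures.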
# [10] = NCI Yeast Anticancer Drug Screen. Data for the cln2 rad14 strain (AID 165);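 note: 0% = growth equal to vehicle treated cultures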; conditions: S. cerevisiae cln2 rad14 strain, hits give high values
# Method in brief: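 Yeast carrying cln2 and rad14 alterations (cell cycle control and DNA damage repair) were exposed to compounds. Growth inhibition was measured against vehicle-treated controls.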
# [11] = NCI Yeast Anticancer Drug Screen. Data for the bub3 strain (AID 167); conditions: S. cerevisiae bub3 mutant strain, hits give high values
# Method in brief: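 Steps: expose the mutant yeast strain to compound; grow alongside vehicle-treated cultures; measure growth; express inhibition against the vehicle cultures.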
# [12] = NCI Yeast Anticancer Drug Screen. Data for the wt2 strain (AID 169);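 note: 0% = growth of vehicle-treated yeast cultures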; conditions: S. cerevisiae wt2 strain growth inhibition, hits give high values
# Method in brief: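 Yeast cells were exposed to test compounds, and growth inhibition was measured relative to vehicle-treated controls.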
# [13] = NCI Yeast Anticancer Drug Screen. Data for the mlh1 strain (AID 171);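 note: 0% = growth of vehicle-treated control cultures of the same strain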; conditions: S. cerevisiae mlh1 strain growth inhibition, hits give high values
# Method in brief: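 Yeast carrying a defined genetic alteration in DNA damage repair or cell cycle control were exposed to test compounds. Growth inhibition was measured relative to vehicle-treated controls.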
# [14] = NCI Yeast Anticancer Drug Screen. Data for the sgs1 strain (AID 173);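 note: 0% = growth of vehicle-only control cultures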; conditions: S. cerevisiae sgs1 mutant, hits give high values
# Method in brief: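 Yeast mutant strains carrying defined defects in DNA damage repair or cell cycle control were exposed to test compounds. Growth inhibition was scored against vehicle-treated controls.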
# [15] = NCI Yeast Anticancer Drug Screen. Data for the mlh1 rad18 strain (AID 175); conditions: S. cerevisiae mlh1 rad18 strain growth inhibition, hits give high values
# Method in brief: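 Growth inhibition of the yeast strain was measured after compound exposure and expressed relative to vehicle-treated controls. The strain carries defined defects in DNA damage repair.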
# [16] = NCI Yeast Anticancer Drug Screen. Data for the rad18 strain (AID 177); conditions: S. cerevisiae rad18 mutant growth inhibition, hits give high values
# Method in brief: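 Yeast carrying a defined DNA damage repair alteration were exposed to compounds. Growth inhibition was expressed relative to vehicle-treated controls.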
# [17] = at 5.0 µM (retest, dose inferred, filed as 0.5)
# [18] = at 50.0 µM (retest, dose inferred, filed as 5.0)
smiles,measurement,setting,value
CNc1ccc(Cc2c[nH]c3ccccc23)cc1,growth inhibition,[1]; at 1.2 µM,-20%
same,growth inhibition,[1]; at 3.7 µM,-35%
same,growth inhibition,[1]; at 11.0 µM,-27%
same,growth inhibition,[1]; at 33.0 µM,4%
same,growth inhibition,[1]; at 100.0 µM,22%
same,growth inhibition,[2]; at 1.2 µM,-11%
same,growth inhibition,[2]; at 3.7 µM,-11%
same,growth inhibition,[2]; at 11.0 µM,-17%
same,growth inhibition,[2]; at 33.0 µM,-17%
same,growth inhibition,[2]; at 100.0 µM,-1%
same,growth inhibition,[3]; at 1.2 µM,-36%
same,growth inhibition,[3]; at 3.7 µM,-48%
same,growth inhibition,[3]; at 11.0 µM,-23%
same,growth inhibition,[3]; at 33.0 µM,26%
same,growth inhibition,[3]; at 100.0 µM,39%
same,growth inhibition,[4]; at 1.2 µM,-32%
same,growth inhibition,[4]; at 3.7 µM,-28%
same,growth inhibition,[4]; at 11.0 µM,-32%
same,growth inhibition,[4]; at 33.0 µM,1%
same,growth inhibition,[4]; at 100.0 µM,25%
same,growth inhibition,[5]; at 1.2 µM,-40%
same,growth inhibition,[5]; at 3.7 µM,-48%
same,growth inhibition,[5]; [17],42%
same,growth inhibition,[5]; at 11.0 µM,-41%
same,growth inhibition,[5]; at 33.0 µM,14%
same,growth inhibition,[5]; [18],76% (active)
same,growth inhibition,[5]; at 50.0 µM,89% (active)
same,growth inhibition,[5]; at 100.0 µM,26%
same,growth inhibition,[6]; at 1.2 µM,-28%
same,growth inhibition,[6]; at 3.7 µM,-15%
same,growth inhibition,[6]; [17],56%
same,growth inhibition,[6]; at 11.0 µM,-23%
same,growth inhibition,[6]; at 33.0 µM,-5%
same,growth inhibition,[6]; [18],86% (active)
same,growth inhibition,[6]; at 50.0 µM,67.9%
same,growth inhibition,[6]; at 100.0 µM,8%
same,growth inhibition,[7]; at 1.2 µM,-21%
same,growth inhibition,[7]; at 3.7 µM,-19%
same,growth inhibition,[7]; at 11.0 µM,-18%
same,growth inhibition,[7]; at 33.0 µM,-5%
same,growth inhibition,[7]; at 100.0 µM,-3%
same,growth inhibition,[8]; [17],-13%
same,growth inhibition,[8]; [18],64%
same,growth inhibition,[9]; at 1.2 µM,-8%
same,growth inhibition,[9]; at 3.7 µM,-30%
same,growth inhibition,[9]; at 11.0 µM,-35%
same,growth inhibition,[9]; at 33.0 µM,-19%
same,growth inhibition,[9]; at 100.0 µM,-5%
same,growth inhibition,[10]; [17],27%
same,growth inhibition,[10]; [18],70% (active)
same,growth inhibition,[11]; at 1.2 µM,-8%
same,growth inhibition,[11]; at 3.7 µM,-1%
same,growth inhibition,[11]; [17],15%
same,growth inhibition,[11]; at 11.0 µM,10%
same,growth inhibition,[11]; at 33.0 µM,7%
same,growth inhibition,[11]; [18],89% (active)
same,growth inhibition,[11]; at 100.0 µM,30%
same,growth inhibition,[12]; at 1.2 µM,-17%
same,growth inhibition,[12]; at 3.7 µM,-24%
same,growth inhibition,[12]; at 11.0 µM,-29%
same,growth inhibition,[12]; at 33.0 µM,-5%
same,growth inhibition,[12]; at 100.0 µM,13%
same,growth inhibition,[13]; at 1.2 µM,-35%
same,growth inhibition,[13]; at 3.7 µM,-41%
same,growth inhibition,[13]; at 11.0 µM,-25%
same,growth inhibition,[13]; at 33.0 µM,15%
same,growth inhibition,[13]; at 100.0 µM,27%
same,growth inhibition,[14]; at 1.2 µM,-30%
same,growth inhibition,[14]; at 3.7 µM,-30%
same,growth inhibition,[14]; at 11.0 µM,-31%
same,growth inhibition,[14]; at 33.0 µM,11%
same,growth inhibition,[14]; at 100.0 µM,28%
same,growth inhibition,[15]; [17],35%
same,growth inhibition,[15]; [18],79% (active)
same,growth inhibition,[15]; at 50.0 µM,84.8% (active)
same,growth inhibition,[16]; at 1.2 µM,-54%
same,growth inhibition,[16]; at 3.7 µM,-64%
same,growth inhibition,[16]; at 11.0 µM,-51%
same,growth inhibition,[16]; at 33.0 µM,-8%
same,growth inhibition,[16]; at 100.0 µM,20%
